# Screening results as filed in PubChem BioAssay.
# This is a sample that favours compounds with a hit; in the whole collection about 4.5% have one here.
# TIM10 inh = inhibits growth of TIM10 yeast strain; S. cerevisiae TIM10 strain growth, BacTiter-Glo luminescence, 24 h; inhibition, % at 10 µM; 1.4% of 330,000 active;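 active = inhibition of 40% or more at the single tested concentration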;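 also: wild-type TIM10 isogenic control strain grown at permissive 25 °C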
# NALP3 yeast inh = blocks the NALP3 inflammasome reconstituted in yeast; Yeast reconstituted NLRP3/ASC/caspase-1, beta-gal luminescence, 24 h; inhibition, % at 10 µM; 0.39% of 330,000 active; AID 2825;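 active = inhibition of 50% or more; inactive = inhibition below 50%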;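 also: plate controls were induced DMSO wells for no effect and uninduced yeast grown without galactose for full effect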
# PfHsp90 set2 = inhibits growth of yeast expressing Plasmodium falciparum Hsp90; S. cerevisiae expressing PfHsp90, BacTiter-Glo ATP, 48 h; yeast lacking PDR1 and PDR3 efflux regulators; inhibition, % at 9.4 µM; 0.32% of 310,000 active;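 active = every replicate shows inhibition above about 80%, whatever the replicate mean, limit read from the data; inconclusive = mean inhibition reaches the set limit but some replicate falls short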;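 also: 0% = DMSO neutral controls and 100% = 20 µM radicicol positive controls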
# SKKanGAS inh = inhibitors of SKKanGAS S. pyogenes growth in kanamycin (SK-promoter or general growth effect) | inhibition, % at 7.5 µM | BacTiter-Glo, 6 h | AID 1662 | 1.3% of 300,000 active;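 active = mean replicate score, as percent of positive control median, at least 50; inconclusive = mean below 50 but one replicate at or above 50; inactive = mean and every replicate below 50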;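 also: strain carries kanamycin resistance gene driven by streptokinase promoter and grows in 40 µg/ml kanamycin; loss of luminescence reflects streptokinase promoter inhibition or plain growth inhibition; 0% = median of DMSO wells and 100% = positive control at its reference dose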
# tim10-1 inh = growth inhibitors of tim10-1 mutant yeast. S. cerevisiae tim10-1 ts strain growth, BacTiter-Glo, 24 h. inhibition, % at 20 µM. 2.2% of 330,000 active;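 active = inhibition of at least 40%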;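 also: mutant grown at 25 °C; 0% = DMSO wells with yeast and 100% = wells holding no yeast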
# tim23-1 inh = inhibits growth of tim23-1 mutant yeast. S. cerevisiae tim23-1 growth, BacTiter-Glo luminescence, 24 h. inhibition, % at 20 µM. 1.3% of 330,000 active;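 active = growth inhibition of the mutant yeast at or above 50%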;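 also: temperature-sensitive mutant grown at 25 °C; plate controls were DMSO-treated mutant yeast for no effect and medium wells lacking yeast for full effect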
# tim10-1 confirm = confirmation of tim10-1 mutant yeast growth inhibitors. shares compounds with tim10-1 inh. S. cerevisiae tim10-1 ts strain growth, BacTiter-Glo, 24 h. inhibition, % at 20 µM. 56% of 7,400 active. AID 463213;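 active = inhibition of yeast growth at or above a set limit in either of two repeat tests at 20 µM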;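 also: tim10-1 mutant grown at permissive 25 °C to find synthetic lethal compounds; 0% = DMSO yeast wells and 100% = medium wells without yeast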
# TIM10 conf = TIM10 yeast growth inhibition, confirmed; shares compounds with TIM10 inh; S. cerevisiae tim10 strain growth, BacTiter-Glo luminescence, 24 h; inhibition, % at 10 µM; 63% of 4,600 active; AID 463215;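 active = inhibition of yeast growth at or above a set limit in either of two replicates at 10 µM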;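 also: this counterscreen used the strain with wild-type TIM10; 0% = yeast with DMSO and 100% = medium wells lacking yeast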
# tim23-1 conf = confirmation of tim23-1 mutant yeast growth inhibitors; shares compounds with tim23-1 inh; S. cerevisiae tim23-1 growth, BacTiter-Glo luminescence, 24 h; inhibition, % at 20 µM; 83% of 4,400 active;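 active = inhibition above about 39% in either of two replicate wells at 20 µM, limit read from the data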;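 also: temperature-sensitive tim23-1 mutant grown at 25 °C; 0% = DMSO wells with yeast and 100% = medium wells without yeast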
# Starred values were filed as active, the others as inactive; ? = inconclusive; . = no result given.
SMILES,TIM10 inh,NALP3 yeast inh,PfHsp90 set2,SKKanGAS inh,tim10-1 inh,tim23-1 inh,tim10-1 confirm,TIM10 conf,tim23-1 conf
Cc1ccc(C(=O)/C=C/c2c[nH]c3ccccc23)cc1,36,38,-29,2,44*,80*,23,.,44*
COC(=O)C1CC2(C(=O)OC)CC(C(=O)OC)(CC(C(=O)OC)C2=O)C1=O (configuration not stated),.,.,16,.,.,.,.,.,.
COc1cc(/C=C/C(=O)c2ccc(Cl)s2)cc(OC)c1O,43*,-2,-129,-15,62*,67*,59*,44*,53*
Cn1cc(Cl)c(/C(N)=N/OC(=O)c2ccccc2C(F)(F)F)n1,20,21,5,-6,9,21,.,.,.
N/C(=N\OC(=O)c1cccc(Cn2cc(C(F)(F)F)ccc2=O)c1)c1ccc(Cl)cc1,3,-12,12,0,44*,51*,56*,.,60*
O=C(O)CCSc1nc2ccccc2s1,-3,-3,8,-11,11,14,.,.,.
CCn1c(/C=C/c2cc(Br)ccc2O)nc2ccccc2c1=O,58*,23,-18,-2,67*,63*,69*,59*,75*
Cc1ccc(NC2=Nc3ccccc3N3C2=Nc2c(c(C)nn2-c2ccccc2)C3c2ccc(O)c(O)c2)cc1 (configuration not stated),.,.,-8,.,.,.,.,.,.
Cc1ccc(C)c(OCCC(=O)OCC(=O)NNC(=O)c2ccccc2)c1,1,16,-1,.,1,4,.,.,.
CCc1c(C)c(C#N)c2nc3ccccc3n2c1NC,4,11,2,10,-4,2,.,.,.
O=C(Nc1nc(-c2ccco2)c(-c2ccco2)s1)C1CCC1,46*,-6,-16,1,45*,66*,59*,48*,60*
CCCNC(=O)c1onc(CS(=O)(=O)c2cccc(OC)c2)c1C(=O)NCCC,1,7,-17,4,13,25,.,.,.
O=C(Oc1ccccc1C(=O)Nc1ccccc1)c1ccc(Br)c([N+](=O)[O-])c1,52*,47,-58,3,47*,61*,51*,35*,74*
COc1ccc(-c2nnc(N3CCCCC3)c3ccccc23)cc1,29,6,-8,-7,51*,60*,47*,.,55*
Cc1cc(C)cc(N(C(=O)c2csnn2)C(C(=O)NC2CCCC2)c2cccnc2)c1 (configuration not stated),11,4,-5,0,-15,3,.,.,.
CN=c1scc(-c2cccs2)n1/N=C/c1ccc(O)c(O)c1O,32,19,10,5,42*,71*,19,.,84*
Cc1ccsc1/C=N/Nc1nc(=O)[nH]nc1C,43*,2,?,27,52*,50*,50*,48*,56*
Cc1ccc(NC(=O)c2ccccc2OCC(=O)c2ccccc2)cc1,30,-10,-15,2,30,14,.,.,.
CCOC(=O)c1cnc(-n2nc(C)cc2C)nc1NC(C)c1ccccc1 (configuration not stated),53*,23,.,107*,44*,54*,30,57*,45*
O=C(NC(=S)Nc1ccccc1Br)C1CCC1,38,20,3,2,40*,58*,25,.,40*
O=[N+]([O-])c1cccc(-c2nc3ccccc3s/c2=N/O)c1,57*,4,-99,20,71*,82*,55*,69*,54*
Cc1oc(=O)c(NC(=O)c2ccccc2)cc1C(=O)c1ccccc1,53*,38,.,6,62*,57*,61*,55*,60*
CCN(C(=O)c1cc(S(=O)(=O)N2CCCCC2)c[nH]1)c1ccc(OC)cc1,8,16,-10,-5,20,27,.,.,.
O=C(Cn1c(O)c(/C=C2\C=Nc3ccccc32)sc1=O)N1CCOCC1,1,14,3,-14,-6,27,.,.,.
Cc1ccnc(Nc2nc(-c3sc(C)nc3C)cs2)c1,39,-9,5,-8,48*,82*,25,.,58*
SMILES,TIM10 inh,NALP3 yeast inh,PfHsp90 set2,SKKanGAS inh,tim10-1 inh,tim23-1 inh,tim10-1 confirm,TIM10 conf,tim23-1 conf
Cc1ccc2c(c1)/C(=C/c1ccc(F)cc1)C(=O)N2,66*,41,-4,-15,59*,62*,71*,77*,50*
Cc1cccc2c1NC(=O)/C2=C\C(=O)c1cccs1,82*,43,-28,-3,83*,81*,87*,88*,77*
CC1CCc2c(sc(NC(=O)C3=COCCO3)c2C(N)=O)C1 (configuration not stated),16,9,-2,.,13,21,.,.,.
CCOC(=O)C1Nc2ccccc2C2c3ccccc3CC12 (configuration not stated),35,40,8,-6,50*,59*,51*,.,60*
CCCOc1ccc(-c2cc(C(=O)NCC3CCCO3)c3ccccc3n2)cc1 (configuration not stated),10,15,-5,2,19,15,.,.,.
CNC(=O)C(=O)Nc1ccc2c(c1)N(S(=O)(=O)c1cccs1)CCC2,22,5,.,-6,25,30,.,.,.
Cc1cc(OCC(=O)c2cccc(C(F)(F)F)c2)n2cnnc2n1,11,17,11,-4,6,6,.,.,.
O=C(/C=C/c1cccc([N+](=O)[O-])c1)c1cccs1,69*,26,93*,3,57*,52*,52*,72*,49*
COc1ccc(NC(=O)c2c(F)cccc2Cl)cc1S(=O)(=O)N1CCOCC1,4,12,.,.,-1,-3,.,.,.
CN1CCN(C2=Cc3cc(Cl)ccc3Sc3cc(F)ccc32)CC1,-15,24,-5,90*,57*,78*,40*,.,67*
O=C(COC(=O)c1nc(Cl)ccc1Cl)Nc1ccc2[nH]c(=O)[nH]c2c1,-30,4,-37,1,-27,-38,.,.,.
Cc1nn2c(NCc3ccccn3)cc(C(C)C)nc2c1-c1ccccc1,64*,12,5,101*,45*,60*,49*,68*,61*
CCOC(=O)C1=C(C)N=C2SC(C(=O)OC)=CC(=O)N2C1c1ccc(OC)cc1 (configuration not stated),71*,33,-6,1,69*,75*,78*,75*,60*
NC(=S)N/N=C/c1ccccc1OCCSc1ccc(Cl)cc1,57*,17,-29,14,43*,54*,32*,3,34
